# HT1080NT lethal = kills 2HG-producing HT-1080-NT fibrosarcoma cells; hit rate 1.6% among 360,000; HT-1080-NT fibrosarcoma viability, CellTiter-Glo ATP luminescence, 48 h; Potency, µM (highest dose often 46.1 µM), for inactives: at the highest dose activity, negative = less viability, hits mostly cytotoxic; AID 686970;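 also: NT is the 2HG producing partner of a matched IDH1 knockdown line; 0% = DMSO-treated cells and -100% = media-only wells without cells; nearly all actives have a fitted effect of over 55% in size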
#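 A 48-hour cytotoxicity screen used HT-1080-NT cells plated 2 hours before compound delivery. ATP-based CellTiter-Glo luminescence measured viability, normalized to DMSO and no-cell controls.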
# S2 tox = reduces viability in counter-screen for ATXN expression inhibitors | S2 cells (HEK-293 line with an ATXN2-luciferase reporter) viability, CellTiter-Fluor protease fluorescence, 24 h | Potency, µM (titrated, usually from 56.7 µM), usual class: cytotoxic | hit rate 0.49% among 400,000; also: nearly all actives have a fitted effect of over 40% in size
# KB-3-1 tox = KB-3-1 parental cell cytotoxicity | Potency, µM (top dose mostly 46.1 µM), most hits filed as cytotoxic | KB-3-1 viability, CellTiter-Glo ATP luminescence, 72 h | hit rate 1.4% among 400,000 | AID 1347075; also: % is scaled to controls: 0 for no effect and ±100 for the full control effect; nearly all actives have a fitted effect of over 60% in size
#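 Viability of parental KB-3-1 cells, measured by CellTiter-Glo luminescence, followed a 72 h incubation at 37 °C with pinned compounds in phenol-red-free DMEM containing 10% FBS.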
# ATXN2 expr inh = reduces ATXN2 reporter expression in HEK-293 cells | HEK-293 ATXN2-luciferase reporter, luminescence, 24 h | Potency, µM (highest dose often 57 µM), inactives show at the highest dose activity change, negative = inhibition, hits mostly inhibitors | hit rate 0.72% among 360,000 | AID 1745845; also: % is scaled to controls: 0 for no effect and ±100 for the full control effect; nearly all actives have a fitted effect of over 55% in size
#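 ATXN2-luciferase reporter cells (luciferase flanked by upstream and downstream ATXN2 gene portions) were treated 24 h at 37 °C with compounds at up to 57 uM. SteadyGlo luminescence gave expression; GF-AFC fluorescence gave viability.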
# HT1080 IDH1KD tx = kills HT-1080 cells with IDH1 knockdown; hit rate 2% among 360,000; AID 686971; HT-1080 IDH1 knockdown viability, ATP luminescence, 48 h; Potency, µM (titrated, usually from 46.1 µM), for the others: top-dose activity, negative = toxicity, usual class: cytotoxic;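 also: 0% = DMSO wells and -100% = cell-free medium wells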
#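 IDH1KD HT-1080 cells, 750/well, RPMI + 5% FBS; compound pinned after 2 h settling; 48 h, 37 °C; CellTiter-Glo luminescence; % activity normalised to DMSO and no-cell wells; curves fitted, classed by r2 and efficacy.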
# KB-V1 MDR tox = kills drug-selected multidrug resistant KB-V1 cells. Potency, µM (series often up to 46.1 µM), usual class: cytotoxic. hit rate 3.4% among 400,000. AID 1347076. KB-V1 MDR cells viability, CellTiter-Glo, 72 h; also: % is scaled to controls: 0 for no effect and ±100 for the full control effect; nearly all actives have a fitted effect of over 60% in size
#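 Drug-selected KB-V1 cells, grown in DMEM lacking phenol red with 10% FBS, receive compound titrations; after three days at 37 degrees C, surviving cell ATP is quantified by CellTiter-Glo luminescence and responses normalized and curve-fitted.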
# The depositor's hits bear a star; i = inactive; ? = inconclusive; · = no result shown; [ ] = another dose, or the depositor's remark. Most compounds without a hit are left out; they make up all but 6.2% or so of the library. Calls follow the shape of the dose curve; as a rule, active = well fitted curve in the direction sought with a large enough effect; inconclusive = small, poorly fitted or top-dose-only effect, or another doubt; inactive = no such curve, though single readings can be large; an effect the other way counts as inactive or inconclusive. Potency is read from the fitted curve at half-maximal effect.
SMILES,HT1080NT lethal,S2 tox,KB-3-1 tox,ATXN2 expr inh,HT1080 IDH1KD tx,KB-V1 MDR tox
CC(=O)c1cccc(-c2ccnc3c2CC(C(=O)Nc2ccc(F)c(Cl)c2)O3)c1 (stereo not given),?,i,?,?,?,21µM*
CCC(C)NC(=O)c1c(C)oc2ncn(CC(C)C)c(=O)c12 (stereo not given),·,i,i,0%,·,i
COc1ccccc1C(=O)COC(=O)c1ccccc1OCC(=O)Nc1ccc(SC(F)F)cc1,0%,i,i,-16%,-15%,i
O=C(CN1c2ccccc2Sc2ccccc21)NNC(=O)Nc1cccc(Cl)c1,18µM*,?,?,-26%,12µM*,i
O/N=C(/C[n+]1cccc(Br)c1)c1ccc2ccccc2c1,·,·,i,·,·,i
Cc1c(C(=O)NCCc2ccccc2)oc2ccccc12,20%,i,i,40%,16%,i
COc1ccc(NS(=O)(=O)c2ccc(Br)s2)cc1OC,-22%,i,i,3%,-30%,21µM*
CCCc1nc2ccc(Br)cn2c1Cc1ccccc1OC,?,22µM*,?,?,?,i
Cc1noc(C)c1COc1ccc(CC(=O)NCc2ccccc2)cc1,?,i,?,?,1.2µM*,?
C=CCC[C@H](Cc1ccc(F)cc1)C(=O)OC[C@@H](NC(=O)[C@@H](CC=C)CC(=O)N(CCO)Cc1ccccc1)C(C)(C)C,?,20µM*,?,?,?,?
CCOc1ccccc1C(=S)NC1CCCCC1,0%,?,i,-3%,8%,i
CC(=O)Nc1sc(NC(=O)c2ccc(Cl)cc2)nc1-c1cccs1,3%,?,i,-33%,3%,i
O=C(Nc1ccnn1C1CCN(Cc2ccc(Cl)cc2)CC1)C1CCCC1,4%,?,·,-7%,1%,·
CCCCCCSc1ccc(-c2nc3ccc(Cl)cn3c2NCCCC)cc1OC,1%,i,i,3%,3%,i
COc1cc(C(=O)NC2CC3CCCC(C2)N3CC(=O)Nc2ccccc2)cc(OC)c1OC (stereo not given),1%,i,i,-10%,-10%,i
CCOC(=O)N1CCN(S(=O)(=O)c2ccc(C(=O)N(CCN(C)C)c3nc4ccc(CC)cc4s3)cc2)CC1,-6%,i,i,10%,-7%,i
COc1ccc(NC(=O)CC2CC3CCC2C3)cc1S(=O)(=O)N1CCOCC1 (stereo not given),16%,?,i,-12%,6%,13µM*
O=C(N/N=C/c1cccs1)c1cc(-c2ccc3ccccc3c2)n[nH]1,?,i,i,-11%,?,?
O=C(COc1cccc2cccnc12)N/N=C/c1ccccc1O,-15%,i,?,-39%,-29%,12µM*
CN1CCC(N(C)S(=O)(=O)c2ccc(NC(=O)COc3ccc(Br)cc3Cl)cc2)CC1,16µM*,i,?,?,18µM*,?
CCOC(=O)c1cccc(NC(=O)NCCc2c(C)nn(C)c2C)c1,·,i,i,8%,·,i
Cc1cccc(N=N/C(=C\O)C(=O)c2cccs2)c1,?,?,i,?,13µM*,26µM*
O=C(Cc1cnn(-c2ccccc2)c1)c1ccc(O)c(O)c1O,-13%,i,?,19%,-3%,i
CS(=O)(=O)c1nc(-c2ccc(Br)cc2)cc(-c2ccccc2)c1C#N,?,·,?,?,?,i
COc1ccc(S(=O)(=O)c2c(SC)nn(CC(=O)Nc3ccc(C)c(Cl)c3)c2N)cc1,·,?,i,?,·,i
SMILES,HT1080NT lethal,S2 tox,KB-3-1 tox,ATXN2 expr inh,HT1080 IDH1KD tx,KB-V1 MDR tox
CC1CCCC(C)N1CCCNC(=O)c1cc2c(s1)-c1ccccc1OC2 (stereo not given),?,i,i,?,21µM*,i
COc1cc(OC)c2c(-c3cccc(-c4cccc(C)c4)c3)cc(=O)oc2c1,?,i,i,-19%,5.8µM*,i
Cc1nc(SCc2nc3ccc(C(F)(F)F)cc3[nH]2)c2oc3ccccc3c2n1,·,?,16µM*,?,·,i
Cc1ccc(-c2csc3ncnc(SCC(N)=O)c23)cc1,-18%,i,i,·,-25%,?
Cc1ccc(C(=O)Nc2cc3c(cc2Cl)OCCCO3)cc1,5%,i,i,64%,7%,i
Cc1ccc(NC(=O)c2cc3cccc([N+](=O)[O-])c3[nH]2)cc1,-6%,i,i,78%,-5%,i
CCOC(=O)c1c(C)[nH]c(C(=O)OCC(=O)Nc2cc(C)ccc2OC)c1C,-2%,i,i,-2%,0%,?
COc1cc2c(cc1OC)C(C)N(C(=O)c1c(-c3ccccc3)noc1C)CC2 (stereo not given),?,i,?,·,23µM*,21µM*
Cc1csc(SCc2nc3sc4c(c3c(=O)[nH]2)CCC4)n1,-1%,i,i,-11%,2%,5.2µM*
Cc1cccc(C)c1N(CCCc1cccnc1)C(=O)C(C)N (stereo not given),·,i,·,·,·,·
CCOc1cccc(-c2nc3ccccc3c(=O)o2)c1,·,i,i,22%,·,i
CN(C)CCNC(=O)c1cccc(-c2cc(NC=O)c3ncc(-c4cccc(C(F)(F)F)c4)n3c2)c1,29µM*,28µM*,i,22µM*,16µM*,i
Cc1cc(C)c(OCC(=O)Nc2cccc(-c3nc4ncccc4o3)c2)c(Br)c1,·,i,i,12%,·,?
O=S(=O)(c1ccc(OCC(O)CNC23CC4CC(CC(C4)C2)C3)c(Cl)c1)N1CCOCC1 (stereo not given),21µM*,?,?,?,13µM*,?
CCOC(=O)Nc1cc2c(c(N)n1)N=C(c1ccccc1)CN2,0.46µM*,?,0.18µM*,11%,?,0.13µM*
O=C(C[n+]1cccc2cccc(O)c21)c1ccccc1,·,·,i,·,·,i
N=C1C=CC(=C(c2ccc(N)cc2)c2ccc(N)cc2)C=C1,23µM*,·,3.7µM*,?,7.3µM*,i
COc1ccc(CCNC(=O)C2CCN(S(=O)(=O)N3CCC(C)CC3)CC2)cc1OC,8%,i,?,0%,-2%,21µM*
